These results are taken from PubChem BioAssay (Tox21).

“And” between values parts separate entries of the source, which are not always exact repeats. Identical values can stand only once. Results filed as inconclusive are left out. Where a call stands in place of a potency, no number is given. Some structures have more than one record in an assay (separate samples or runs), and their calls can disagree. The source made the active and inactive calls. The call rests on the fitted dose curve; in most records, active means well fitted cell-killing curve with a large enough effect in the repeat runs; inconclusive means weak or mixed curves, or effect the other way; inactive means no such curve, though single readings can be large or run the other way.
Potency means the concentration at half of the fitted maximal effect.

The test in a line: qHTS assay to identify small molecule antagonists of the peroxisome proliferator-activated receptor gamma (PPARg) signaling pathway - cell viability counter screen (AID 743194). Further: nearly all actives have a fitted effect of over 55% in size. As to conditions: PPARg-bla HEK293H viability, CellTiter-Glo luminescence, 17 h; Potency: co-treated with 50 nM rosiglitazone unless noted; series mostly up to 62.6 µM. An excerpt:
U.S. Tox21 Program National Center for Advancing Translational Sciences [NCATS] NIH Chemical Genomics Center [NCGC] U.S. Environmental Protection Agency [EPA] National Institutes of Environmental Health Sciences [NIEHS] National Toxicology Program [NTP] U.S. Food and Drug Administration [FDA] Tox21 Assay Overview: The peroxisome proliferator-activated receptors (PPARs) are lipid-activated transcription factors of the nuclear receptor superfamily with three distinct subtypes namely PPAR alpha, PPAR delta (also called PPAR beta) and PPAR gamma (PPARg). All these subtypes heterodimerize with Retinoid X receptor (RXR) and these heterodimers regulate transcription of various genes. PPAR-gamma receptor (glitazone receptor) is involved in the regulation of glucose and lipid metabolism. To identify the compounds that activate PPAR-gamma signaling, GeneBLAzer PPAR gamma UAS-bla HEK293H cell line (Invitrogen, Carlsbad, CA, USA) containing a beta-lactamase reporter gene under the control of an Upstream Activator Sequence (UAS) was used to screen the Tox21 compound library. The cytotoxicity of the Tox21 compound library against the PPARg-bla cell line was tested in parallel by measuring the cell viability using CellTiter-Glo assay in the same wells.
Tox21 Assay Protocol Summary: PPARg-bla cells were dispensed at 3000 cells/5uL/well in 1536-well black wall/clear bottom plates using a Multidrop Combi (Thermo Fisher Scientific, Waltham, MA) dispenser. After the assay plates were incubated at 37 C and 5% CO2 for 5 h, 23 nL of compounds dissolved in DMSO, positive controls or DMSO only was transferred to the assay plate by a Pintool station (Kalypsys, San Diego, CA), followed by addition of 1ul Rosiglitazone (50 nM, final concentration in the wells). The assay plates were incubated at 37 C for 17 h, and then 1 uL of LiveBLAzerTM B/G FRET substrate was added using a Bioraptr Flying Reagent Dispenser (FRD) workstation (Beckman Coulter, Indianapolis, IN, USA). The assay plates were incubated at room temperature for 1 h and fluorescence intensity was measured by an Envision plate reader (PerkinElmer, Shelton, CT). For cell viability readout that measures cytotoxicity, 4 ul/well of CellTiter-Glo reagent was added into the assay plates using a Flying Reagent Dispenser. After 30 min incubation at room temperature, the luminescence intensity in the plates was measured using a ViewLux plate reader (PerkinElmer).
For orientation: In qHTS, concentration-response curves come from the screen itself.
As for `Brc1ccc(Br)cc1`, the Potency entry is “inactive”.

As for `CSc1nc(NC(C)C)nc(NC(C)C)n1`, the Potency entry was “inactive”. With `CC1(C)Cc2cccc(O)c2O1`, the Potency entry is “inactive”. In the case of `OC(c1ccc(Cl)cc1)(c1cncnc1)c1ccccc1Cl` (stereo not given), the Potency entry was “inactive”. For the compound `N#Cc1nn(-c2c(Cl)cc(C(F)(F)F)cc2Cl)c(N)c1S(=O)C(F)(F)F` (stereo not given), the Potency entry is “inactive”. As for `CCOS(=O)(=O)OCC`, the Potency entry is “inactive”. The entry for `ClCC(Cl)CCl` is “inactive”.

As for `CC(C)CON=O`, the Potency entry was “inactive”. `c1ccc2c(c1)Nc1ccccc1S2`: the Potency entry was “inactive”. The same measure for `CCCCCCCC[N+](C)(CCCCCCCC)CCCCCCCC`: 7.75 µM (active) and 3.47 µM (active) and 5.49 µM (active).

As for `C=CC(=O)OCC(CC)(COC(=O)C=C)COC(=O)C=C`, the Potency is 28.3 µM (active) and 9.77 µM (active). As for `NN=C(N)N`, the Potency result is “inactive”.

For the compound `COP(=S)(OC)Oc1ccc(S(=O)(=O)N(C)C)cc1`, the Potency result is “inactive”. The same measure for `ClC(Cl)=C(Cl)C(Cl)=C(Cl)Cl`: “inactive”. The same measure for `CN(C)c1ccccc1`: “inactive”. The figure for `CC(C)(c1ccc(OCC2CO2)cc1)c1ccc(OCC2CO2)cc1` (stereo not given) is 55.7 µM (active); for `CCCCOCCOC(C)=O` it is “inactive”.

Turning to `CC1=C(C(=O)Nc2ccccc2)SCCO1`, the Potency result was “inactive”.

Consider `COP(=O)(NC(C)=O)SC` (stereo not given), for which the Potency entry was “inactive”. For `CNC(=O)Oc1cccc2c1OC(C)(C)C2`, the Potency result is “inactive”. The same measure for `Cn1c(-c2ccccc2)cc(-c2ccccc2)[n+]1C`: “inactive”; for `COP(=S)(OC)Oc1ccc(Sc2ccc(OP(=S)(OC)OC)cc2)cc1`: “inactive”; for `CCC[CH2][Sn]([Cl])([Cl])[CH2]CCC`: 882 nM (active) and 43.6 nM (active). The figure for `CCC[CH2][Sn]([Cl])([CH2]CCC)[CH2]CCC` is 1.38 µM (active) and 1.1 µM (active); for `O=C1CCCO1` it is “inactive”. The entry for `CC(C)Nc1nc(Cl)nc(NC(C)C)n1` is “inactive”; for `Cc1cccc(N=Nc2ccc(N(C)C)cc2)c1` it is “inactive”. Take `CCC/C=N/O`: the Potency entry is “inactive”. On to `CCC(=O)Nc1ccc(Cl)c(Cl)c1`, for which the Potency result is “inactive”. The entry for `CC(C)=CC1C(C(=O)OCN2C(=O)C3=C(CCCC3)C2=O)C1(C)C` (stereo not given) is “inactive”. The entry for `CC(C)=CC1C(C(=O)OCc2cccc(Oc3ccccc3)c2)C1(C)C` (stereo not given) is “inactive”. The entry for `COc1ccc(C=O)cc1OC` is “inactive”; for `O=[N+]([O-])/N=C1\NCCN1Cc1ccc(Cl)nc1` it is “inactive”. With `N#Cc1c(Cl)c(Cl)c(Cl)c(C#N)c1Cl`, the Potency is 2.41 µM (active) and 1.55 µM (active). The same measure for `CCCCCCCCCC(CC)c1ccc(S(=O)(=O)O)cc1` (stereo not given): “inactive and 15.5 µM [setting not given] (active)”; for `Cc1cc(Cl)ccc1N=CN(C)C`: “inactive”; for `Cl`: “inactive”.

As to `CC1(C)C(C(=O)OC(C#N)c2cccc(Oc3ccccc3)c2)C1(C)C` (stereo not given), the Potency result was “inactive”.

As to `C=CC(Cl)CCl` (stereo not given), the Potency result is “inactive”.

Take `CCNCC`: the Potency result is “inactive”.
